# Assay results published in PubChem BioAssay (NCI).
# This is part of a sample that, as a whole, favours compounds with a hit. Of some 83,000 tested, about 20% had one in any assay.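 Activity criterion: percent growth below 10, measured after cells in 96-well plates were exposed to a single compound concentration for 48 hours.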 The source made the active and inactive calls.
# System: HL-60(TB) leukemia
# Assay: NCI-60 one-dose screen, 48 h (100 = growth as untreated, 0 = no growth, -100 = all killed)
# Conditions: 10 µM unless noted
row,SMILES,growth
1,O=S(=O)(O)c1cccc(Nc2ccc3ccccc3c2)c1,89.9% (inactive)
2,CCCCCCCCCCOC(c1ccccc1)c1ccccc1,81.4% (inactive)
3,CSc1nc(=O)n(Cc2ccc(F)cc2)c(=O)n1Cc1ccc(C)cc1,90% (inactive)
4,CN1CCN(C(=O)[C@@]2(C)CC[C@]3(C)CC[C@]4(C)C(=CC[C@@H]5[C@@]6(C)CC[C@H](OC(=O)c7cccnc7)C(C)(C)[C@@H]6CC[C@]54C)[C@@H]3C2)CC1,-49.1% (active)
5,O=C1NCCN1/N=C/c1c(Cl)nc2n1CCS2,72.2% (inactive)
6,O=C1N(c2ccccc2)C(=S)N[C@]12[C@H](c1ccccc1)C1CCCN1[C@]21C(=O)NC2C=CC(Cl)=C[C@H]21 (stereo partly specified),81.5% (inactive)
7,C=C[C@@]1(C)CC(=O)[C@@H](C(C)(C)c2cn(C)c3ccc(Br)cc23)C[C@@H]1O[Si](C)(C)C(C)(C)C,106% (inactive)
8,CC(=O)Cc1ccccn1,85.4% (inactive)
9,COc1ccc(-c2c(-c3cc(OC)c(OC)c(OC)c3)noc2N)cc1,12.5% (inactive)
10,Cc1ccc2nc(-c3ccc(OCC(=O)N=Nc4c(O)[nH]c5ccccc45)cc3)[nH]c2c1,88.9% (inactive)
11,O=C1c2cccnc2C(=O)c2c1c(C(=O)OCCc1ccccn1)c1ccccn21,-19.5% (active)
12,[O-][n+]1ccccc1CCN(O)CCc1cccc[n+]1[O-],74.2% (inactive)
13,COc1ccc(C2c3ccc4ccccc4c3Oc3ncnc(N)c32)cc1 (stereo unspecified),89% (inactive)
14,CN1CCN(CCCNC(=O)c2c3c(n4ccccc24)C(=O)c2ncccc2C3=O)CC1,-25.4% (active)
15,Fc1cnc(NC2CC2)nc1-c1cnc2ccc(N3CCOCC3)cn12,-15.5% (active)
16,Cn1cc(-c2csc(-c3cn(CCCN4CCOCC4)c4ccccc34)n2)c2cccnc21,70.9% (inactive)
17,COC(=O)C(CC(=O)c1ccc(-c2ccccc2)cc1)c1ccccc1 (stereo unspecified),15.4% (inactive)
18,NC(N)=N/N=C(/c1ccccc1)c1ccc(F)cc1,-70.6% (active)
19,COC(=O)N[C@H]1CCc2cc(OC)c(OC)c(OC)c2-c2ccc(SC)c(=O)cc21,-45.4% (active)
20,COc1cc2nc(N3CCCC3)nc(Nc3ccccc3)c2cc1OC,-53.9% (active)
21,Cc1ccc(Nc2oc(-c3ccccc3)nc2[P+](c2ccccc2)(c2ccccc2)c2ccccc2)cc1,-32.5% (active)
22,CCCN1CCN(c2ccc3nc(-c4ccc5nc(-c6cc(OC)c(OC)c(OC)c6)[nH]c5c4)[nH]c3c2)CC1,97.4% (inactive)
23,Nc1c(S(=O)(=O)O)cc2c3c(cccc13)C(=O)OC2=O,134% (inactive)
24,CC(=O)OC1Oc2cc(C)c(C)cc2-c2oc(=O)c(-c3cc4ccc(N(C)C)cc4oc3=O)cc21 (stereo unspecified),25.6% (inactive)
25,Cc1ccc(S(=O)(=O)OCC(=O)Nc2ccc(C(=O)O)c(O)c2)cc1,60.4% (inactive)
26,CCN1CCN(CCOc2ccc(CNc3ccc4nc(CCC5CCCCC5)[nH]c4c3)cc2)CC1,-12.7% (active)
